Screening results (PubChem)
TDP1 block: inhibitors of human tyrosyl-DNA phosphodiesterase TDP1; Q9NUW8; recombinant TDP1, AlphaScreen DNA substrate cleavage; Potency, µM (doses to about 130 µM), actives largely listed as inhibitors; 350,000 tested, 0.28% active; further: nearly all actives have a fitted effect of over 40% in size
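Recombinant human Tdp1 (E. coli-expressed, 1 nM final) preincubated with compounds 15 min at room temperature, then 5'-biotin/3'-phosphotyrosine-FITC DNA substrate (15 nM final) added for 5 min. AlphaScreen beads (10 ug/ml final) added 10 min; cleavage lowers signal.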
POLK inh: DNA polymerase kappa (human) inhibition | Q9UBT6 | purified Pol kappa, fluorescent DNA synthesis assay, 10 min | Potency, µM (highest dose often 107 µM), most hits filed as inhibitors | 400,000 tested, 0.53% active | AID 588579
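Activity was followed as the change in fluorescence between reads at 0 and 10 min after starting the reaction with 50 nM substrate. Beforehand, 10 nM polymerase had been preincubated with compound for 15 min at room temperature.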
POLI inh: DNA polymerase iota (human) inhibition. Pol iota fluorescent replication assay, 10 min. Potency, µM (highest dose often 115 µM), actives largely listed as inhibitors. 390,000 tested, 1% active. AID 588590
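Pol iota at 10 nM preincubated 15 min with compounds at room temperature; reaction started with fluorescent substrate, 50 nM final. Fluorescence read kinetically at 0 and 10 min; buffer-only wells as negative control.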
FEN1 inhibitor: blocks human flap endonuclease 1; AID 588795; Potency, µM (doses to about 114 µM), most hits filed as inhibitors; 390,000 tested, 0.35% active; Recombinant FEN1 flap cleavage, fluorescence, 15 min; P39748; further: nearly all actives have a fitted effect of over 65% in size
Target sequence (P39748 whole entry, looked up): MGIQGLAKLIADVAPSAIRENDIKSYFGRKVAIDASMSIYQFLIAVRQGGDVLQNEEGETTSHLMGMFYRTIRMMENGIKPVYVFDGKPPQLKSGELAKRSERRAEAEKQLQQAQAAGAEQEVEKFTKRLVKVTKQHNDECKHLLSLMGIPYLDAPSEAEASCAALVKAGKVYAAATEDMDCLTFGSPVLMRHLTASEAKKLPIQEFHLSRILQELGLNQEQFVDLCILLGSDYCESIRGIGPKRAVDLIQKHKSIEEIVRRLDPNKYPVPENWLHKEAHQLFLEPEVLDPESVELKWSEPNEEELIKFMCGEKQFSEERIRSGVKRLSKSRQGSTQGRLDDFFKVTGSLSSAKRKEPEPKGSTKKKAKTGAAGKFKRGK
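Recombinant FEN1 (10 nM) was preincubated with pin-transferred compounds for 15 min at room temperature, then flap DNA substrate (50 nM final) was added. Plates were read at 0 and 15 min, and normalized concentration–response data were fitted to a four-parameter Hill equation.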
Pol eta inh: inhibitors of human DNA polymerase eta; Q9Y253; Potency, µM (doses to about 114 µM), hits mostly inhibitors; recombinant Pol eta, fluorescent DNA replication assay; 390,000 tested, 1.2% active
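Pol eta at 10 nM preincubated with compounds 15 min at room temperature; reaction started with fluorescent substrate (50 nM final) and read kinetically at 0 and 10 min.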
POLB inh: blocks human DNA polymerase beta activity; P06746; Pol beta primer extension/strand displacement, fluorescence kinetic; Potency, µM (doses to about 114 µM), most hits filed as inhibitors; 340,000 tested, 1.3% active
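Homogeneous kinetic assay of primer extension and strand displacement by 10 nM Pol beta, preincubated 15 min at room temperature with compound before 50 nM substrate (final) was added. Read at 0 and 10 min; four-parameter Hill fit.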
Hits are given with their value; - = inactive; ? = inconclusive; . = no result given; ! = a repeat was not active; [ ] = remark or other dose. Rows were chosen to be rich in hits. Some 2.4% of all compounds tested hit in one or more screens of this group. The call rests on the fitted dose curve; in most records, active means well fitted curve in the direction sought with a large enough effect; inconclusive means small, poorly fitted or top-dose-only effect, or another doubt; inactive means no such curve, though single readings can be large; an effect the other way counts as inactive or inconclusive.

SMILES	TDP1 block	POLK inh	POLI inh	FEN1 inhibitor	Pol eta inh	POLB inh
O=C(CSc1nc(O)cc(=O)n1-c1ccccc1)Nc1ccc2c3c(cccc13)CC2	-	-	?	-	-	35.5µM
O=C(Nc1scc(-c2ccccc2)c1C(=O)O)c1ccccc1Cl	.	-	-	-	-	-
O=C(O)c1cc(-c2ccco2)nc2ccc(Br)cc12	-	7.1µM!	2.8µM!	13µM!	2.5µM!	3.2µM!
Oc1c(/C=N/c2ccccn2)sc2ccccc12	-	-	-	-	-	22.4µM
C/C(=N/NC(=O)C(O)(c1ccccc1)c1ccccc1)c1ccc([N+](=O)[O-])o1	-	-	?	-	79µM	13µM
Cc1cc(N2CCC(C)CC2)nc2ccc(NC(=O)Cc3ccccc3Br)cc12	-	?	?	-	-	-
Cc1csc(NC(=O)Nc2ccc(Cl)cc2)n1	-	-	?	-	?	28µM
COc1ccc(NC(=O)CSCc2cnn(-c3ccccc3)c2-n2cccc2)cc1	-	-	-	-	-	-
CCCOc1ccc(/C(O)=C2/C(=O)C(=O)N(CCCN3CCOCC3)C2c2ccncc2)cc1 (stereo unspecified)	.	.	.	.	.	13µM
Nc1nc(SCC(=O)N2N=C3/C(=C\c4ccco4)CCCC3C2c2ccco2)n[nH]1 (stereo unspecified)	.	-	40µM	-	?	.
Nc1c(C(=O)Nc2ccc(Br)cc2)sc2nc(-c3ccco3)ccc12	-	-	-	-	-	-
CC(=O)Nc1ccc(NC(=O)CC2Nc3cccc4cccc(c34)NC2=O)cc1 (stereo unspecified)	-	-	?	-	?	-
COc1ccc(CNC(=O)CCc2c(C)c3cc4c(C)c(C)oc4cc3oc2=O)cc1	-	-	-	-	-	22µM
COc1ccc(C(=O)Nc2ccnn2C2CCN(Cc3ccc4nonc4c3)CC2)cc1	22µM	-	?	-	-	?
CCc1ccc(S(=O)(=O)/N=C2/C=C(Sc3ncn[nH]3)C(=O)c3ccccc32)cc1	-	-	1.12µM	79.4µM	6.31µM	-
CC(=O)Nc1cccc(S(=O)(=O)N2CCCN(S(=O)(=O)c3ccc4c(c3)OCCO4)CC2)c1	-	.	.	.	.	.
COc1ccccc1/C=N/Nc1cc(C)nc2ccc(C)cc12	.	-	-	-	-	-
Cc1ccc(C2C(C#N)=C(N)SC(N)=C2C#N)c(C)c1	-	-	25µM	-	-	-
O=C(CCCN1C(=O)/C(=C\c2ccccc2)SC1=S)Nc1ccc(C(=O)O)cc1	-[0.0935 µM]	-	?	-	?	-
O=S(=O)(c1ccccc1)N1CCSC1c1ccco1 (stereo unspecified)	-	-	?	-	?	45µM
Cc1ccc(NC(=O)c2oc3ccc4c(c3c2C)C(=O)CC(C)(C)O4)c(C)c1	-	-	-	-	-	-
COc1ccc(Cn2c(C(=O)O)c(CNC3CCCCCC3)c3ccc(OC)cc32)cc1	-	-	-	-	-	-
O=C(O)CCCNc1cc(N2CCC3(CC2)OCCO3)c2noc3c2c1C(=O)c1ccccc1-3	-	.	.	.	.	11µM
CCOC(=O)Cc1cc(=O)n(-c2nc3ccccc3s2)[nH]1	-	79µM	89µM	-	?	45µM
CC(C)(C)n1ncc2c(=O)n(Cc3ccc(Cl)c(C(F)(F)F)c3)cnc21	.	-	-	-	.	.
SMILES	TDP1 block	POLK inh	POLI inh	FEN1 inhibitor	Pol eta inh	POLB inh
Brc1cccc[n+]1CCCCCC[n+]1ccccc1Br	.	-	-	79.4µM	.	.
CCOC(=O)/C=C1\SCC(=O)N1CC(=O)c1ccc[nH]1	-	?	?	-	?	20µM
CCc1ccc(OCC(=O)NNC(=S)NC(=O)C2CC2)c(Br)c1	-	-	-	-	-	-
COc1ccc(C2=Nn3c(nnc3-c3ccccc3C)SC2)cc1OC	-	.	.	.	.	.
COc1cc(CO)cc(Br)c1OCC(=O)O	-	-	-	-	-	-
O=C(NNc1nc2c(F)cccc2s1)c1cc(=O)c2ccccc2o1	.	-	22.4µM	-	?	?
Cc1ccccc1N=Nc1ccc(O)c2ncccc12	-	-	-	-	-	-
CCOC(=O)OCC1OC(C#Cc2ccc(C)cc2C)C=CC1OC(=O)OCC (stereo unspecified)	-[21 µM]	.	.	.	.	.
O=S(=O)(O)c1ccc2c(N=Nc3ccc(S(=O)(=O)O)c4ccccc34)c(O)c(S(=O)(=O)O)cc2c1	?	44.7µM	44.7µM	10µM	.	.
CCC(C)/C=C/C1=CC2=C(Cl)C(=O)C3(C)OC(=O)C(C(=O)C(C)C(C)O)C3C2=CO1 (stereo unspecified)	?	79µM	?	-	?	22µM
O=c1c(O)c(-c2ccc(O)cc2)oc2cc(O)ccc12	-	-[19.4 µM]	.	.	.	.
CCOC(=O)c1c(NC(=O)C2CC(Cl)=CCC2C(=O)O)sc2c1CCCCC2 (stereo unspecified)	22µM	-	-	-	-	35µM
O=C(N/N=C/c1cc(Br)c(O)c(Br)c1O)c1cccnc1	.	-	-	-	40µM	40µM
O=C(/C=C/c1ccco1)NCCc1ccc(F)cc1	.	-	20µM	-	?	25µM
O=C1/C(=C\c2ccncc2)CCc2ccccc21	-	-	?	-	?	.
O=C(N/N=C/c1cc([N+](=O)[O-])ccc1Cl)c1ccc2nc[nH]c2c1	-	-	-	-	?	-
C=CCn1c(=NC(=O)c2cc(Cl)sc2Cl)sc2cc(S(N)(=O)=O)ccc21	-	-	-	-	-	-
Cc1ccc(NC(=O)CC(=O)Nc2ccc(C)cc2C)c(C)c1	.	-	-	-	-	-
O=C(N/N=C/c1cc(Br)ccc1O)c1ccncc1	-	-	-	-	-	-
O=C(N/N=C/c1cc(Cl)ccc1O)c1ccc(Br)cc1	-	?	?	?	?	10µM
N#Cc1c(Cl)nc(N/N=C/c2ccccc2)c(Cl)c1Cl	-	-	-	-	-	20µM
O=S(=O)(Nc1cc(Sc2cccc3cccnc23)c(O)c2ccccc12)c1ccc(F)cc1	-	-	?	?	-	-
N#C/C(=C/c1ccc(OCc2ccc(C(=O)O)cc2)cc1)C(=O)Nc1ccccc1	.	-	-	?	?	-
NC(CSC(c1ccccc1)(c1ccccc1)c1cccc2ccccc12)C(=O)O (stereo unspecified)	.	?	?	-	20µM	.
CCc1cc2c(=O)n(Cc3ccco3)c(SCC(=O)NCC3CCCO3)nc2s1 (stereo unspecified)	-	-	-	-	-	-
